According to PubChem BioAssay AID778 (Sanford-Burnham Center for Chemical Genomics, 2007):
In all, about 96,000 compounds went through this assay and about 20,000 (21%) were called active. A selection follows. Values without a mark were called inactive.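 The calls were made as follows: active = CYP2C19 inhibition above a set limit at 5 µM in the primary screen (cut at about 50% in these data); inactive = the rest.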

These compounds were tested against Cytochrome P450 2C19 (Homo sapiens) (UniProt P33261) (assay: blockers of cytochrome P450 2C19 activity – biochemical, luminescence, ADME assay, primary screen (AID 778;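 also: plate controls were negative control wells for no effect and 2.5 mM tranylcypromine positive control for full effect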)). Details: CYP2C19 Supersomes, luciferin-H EGE luminescence, 30 min; at 5 µM; hits give high values.
Sequence of Cytochrome P450 2C19 (Homo sapiens) (P33261 whole entry, looked up): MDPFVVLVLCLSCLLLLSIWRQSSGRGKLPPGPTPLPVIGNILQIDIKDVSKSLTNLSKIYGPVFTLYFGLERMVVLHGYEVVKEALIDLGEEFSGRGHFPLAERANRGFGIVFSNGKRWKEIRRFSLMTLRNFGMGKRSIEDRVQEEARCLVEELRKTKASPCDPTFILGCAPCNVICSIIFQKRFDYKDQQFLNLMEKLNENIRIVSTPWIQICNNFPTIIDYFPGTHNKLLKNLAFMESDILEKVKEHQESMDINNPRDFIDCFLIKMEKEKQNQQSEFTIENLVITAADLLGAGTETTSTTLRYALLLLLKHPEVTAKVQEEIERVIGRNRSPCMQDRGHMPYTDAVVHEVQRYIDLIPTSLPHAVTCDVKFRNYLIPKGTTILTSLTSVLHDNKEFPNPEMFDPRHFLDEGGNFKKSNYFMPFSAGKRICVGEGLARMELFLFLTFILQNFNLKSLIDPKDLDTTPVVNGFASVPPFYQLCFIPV
`CCCC(=O)N1CCc2[nH]c3ccccc3c2C1` showed an inhibition of 25.3%.
Compound `Cc1ccc(C2CC(c3cccc(Br)c3)n3nc(N)nc3N2)cc1` (stereo not drawn) has an inhibition of 21.7%.
`O=C1CC(N2CCN(C(c3ccccc3)c3ccccc3)CC2)C(=O)N1` (stereo not drawn) was tested, and the inhibition was 8.8%.
`C=CCCC(=O)Nc1nc(C)c(-c2csc(Nc3ccc(Cl)cc3)n2)s1` was tested, and the inhibition was 56.4% (active).
`Cc1ccc(-c2nnc(SC(C)C#N)n2N)cc1` (stereo not drawn) showed an inhibition of 9%.
Work on `Cc1cc2nc(-c3ccc(NC(=O)c4cccnc4)cc3)oc2cc1C` yielded an inhibition of -3.8%.
With `N#CCSc1nc2ccc(N3CCOCC3)cc2c(=O)n1CCc1ccccc1` the inhibition was 12.7%.
Work on `COc1ccc(-c2oc3ncn(Cc4ccco4)c(=N)c3c2-c2ccc(OC)cc2)cc1` yielded an inhibition of 33.8%.
In the case of `Fc1ccc(-n2c(Cc3ccccc3)nnc2SCc2nc(-c3ccc(Cl)cc3)no2)cc1`, the inhibition is reported as 80% (active).
With `CC1(C)CN=C(N2CCN(c3ncnc4sc5c(c34)CCCC5)CC2)S1` the inhibition was 32%.
In the case of `C/C(=C\C(=O)c1ccccc1)Nc1cccc(O)c1`, the inhibition is reported as 10.3%.
`CN1CC(c2ccccc2)C2(COc3ccccc3C2=O)C12C(=O)Nc1ccccc12` (stereo not drawn) showed an inhibition of 46.7%.
Work on `COc1ccc(-c2cc(C(=O)NCc3ccco3)no2)cc1OC` yielded an inhibition of -19.3%.
Compound `Cc1cc(N2CCCC2=O)cc(C)c1S(N)(=O)=O` has an inhibition of -13.1%.
For `CCn1ncc(C2=NOC(C(=O)N3CCN(c4ccccc4)CC3)C2)c1C` (stereo not drawn), the inhibition was -20.9%.
`O=C(CSc1nnc(-c2cccs2)n1Cc1ccco1)c1ccc2c(c1)OCO2` was tested, and the inhibition was 51% (active).
`O=C(O)c1cc(S(=O)(=O)N2CCCCCC2)c(Cl)cc1Cl` was tested, and the inhibition was 0%.
`O=[N+]([O-])c1c(NCCO)cc(Sc2nc3ccccc3s2)c2nonc12` gave an inhibition of 28.1%.
`O=C(Nc1nccs1)C1CCCN1S(=O)(=O)c1cccc2cccnc12` (stereo not drawn) was tested, and the inhibition was 54.2% (active).
Work on `CCOC(=O)C1CCN(c2ncnc3c2oc2ccc(Br)cc23)CC1` yielded an inhibition of 43.1%.
For `CCOC(=O)c1c(C)[nH]c(C)c1C(=O)CSc1nc(N)cc(N)n1`, the inhibition was 17.6%.
For `Cc1cc(C)cc(NC(=O)CSCc2cnn(-c3ccccc3)c2-n2cccc2)c1`, the inhibition was 47.5%.
For `Cc1[nH]n(-c2cccc(Cl)c2)c(=O)c1/C=N/n1c(C)nc2ccccc2c1=O`, the inhibition was 20.6%.
With `Cc1ccccc1S(=O)(=O)Cc1ccc(C(=O)NCCN2CCCCC2C)o1` (stereo not drawn) the inhibition was 4.1%.
For `O=C(NCCN1C(=O)C2C3C=CC(C3)C2C1=O)Nc1ccccn1` (stereo not drawn), the inhibition was -10.2%.
`COc1ccc2ccccc2c1CNCc1ccccn1` was tested, and the inhibition was 15.9%.
In the case of `CCn1c(=O)c(=O)n(CC)c2cc(S(=O)(=O)N3CCc4ccccc43)ccc21`, the inhibition is reported as 91.3% (active).
`Cc1ccc(-c2c3c(=O)n(C)c(=O)n(C)c3cn2-c2ccccc2O)cc1` was tested, and the inhibition was 19%.
`Cc1cc(=O)oc2ccc(OCC(=O)O)cc12` showed an inhibition of 3.3%.
`Cc1ccc(S(=O)(=O)NCC(=O)N(CC(=O)NC(C)(C)C)Cc2cccs2)cc1` showed an inhibition of -10.5%.
`Cc1cc(C(C)(C)C)oc1C(=O)N(CC(=O)NC1CCCC1)Cc1ccc(Cl)cc1` gave an inhibition of -5.1%.
`CC(C)N(C(=O)COC(=O)c1ccccc1C(=O)N1CCN(c2ccc(F)cc2)CC1)C(C)C` gave an inhibition of 44.2%.
Work on `Cc1ccc(-n2c(N)c(C(=O)N3CCOCC3)sc2=S)c(C)c1` yielded an inhibition of 20.4%.
With `CCCC(=O)Nc1ccc(C(=O)NCCCn2ccnc2)cc1` the inhibition was 52.2% (active).
`N#Cc1c(NC(=O)CCCN2C(=O)c3ccccc3C2=O)oc(-c2ccccc2)c1-c1ccccc1` showed an inhibition of 24.8%.
In the case of `c1nc(COc2nsnc2N2CCOCC2)cs1`, the inhibition is reported as 53.5% (active).
Compound `c1ccc(-c2oc3ncnc(N4CCOCC4)c3c2-c2ccccc2)cc1` has an inhibition of 9.2%.
Compound `Nn1c(SCC(=O)NC2CCCC2)nnc1-c1ccccc1F` has an inhibition of 21.3%.
`O=C1CSC(c2cccc(F)c2)N1c1ccccc1F` (stereo not drawn) showed an inhibition of 32.9%.
Compound `C=CCOc1c2ccc(C(=O)N(CC)c3ccc(OC)cc3)cc2nn1C` has an inhibition of 44.1%.
`CCOC(=O)NNC(=O)c1ccc(Cl)cc1` gave an inhibition of 6.6%.
With `CN(c1nc2ccccc2n2c(-c3ccco3)nnc12)S(=O)(=O)c1ccccc1` the inhibition was 1.3%.
Compound `CC1=NC2(CCCc3c2no[n+]3[O-])N(O)C1(C)C` (stereo not drawn) has an inhibition of -17.9%.
`CSc1nc2ccccc2cc1/C=C(\C#N)c1ccc(Cl)cc1Cl` was tested, and the inhibition was 12.7%.
`COc1ccc(-c2nnn(CC(=O)N(CCO)C(C(=O)NC3CCCC3)c3ccc(F)cc3)n2)cc1` (stereo not drawn) gave an inhibition of 7.8%.
Work on `O=c1c([N+](=O)[O-])cc(C(F)(F)F)cn1Cc1cccc(Cl)c1` yielded an inhibition of 24.2%.
For `O=C(COc1ccccc1)NCc1ccc2c(c1)OCO2`, the inhibition was 69.2% (active).
`COC(=O)C(NC(C)=O)(Nc1nc2c(s1)CCCC2)C(F)(F)F` (stereo not drawn) showed an inhibition of 39.3%.
With `N#CC1=C(SCc2ccc(C#N)cc2)N=C(N)C(c2nc(-c3ccccc3)cs2)C12CCCCC2` (stereo not drawn) the inhibition was 92.9% (active).
For `COc1cccc(N(CC(=O)NCCSc2ccccn2)S(C)(=O)=O)c1`, the inhibition was 53.8% (active).
`C=CCn1c(SCc2csc(C)n2)nc2scc(-c3ccc(C)o3)c2c1=O` was tested, and the inhibition was 16.7%.
For `CCC(CC)C(=O)Nc1cc(C(=O)OC)cc(C(=O)OC)c1`, the inhibition was 1.1%.
In the case of `COc1ccc(C(F)(F)F)cc1N/C=C\c1nnnn1-c1ccc(C)cc1`, the inhibition is reported as 40.8%.
In the case of `COc1ccc(C(=O)Nc2ccc(S(=O)(=O)Nc3onc(C)c3C)cc2)cc1OC`, the inhibition is reported as 15.5%.
In the case of `COc1ccccc1C(=O)Nc1nc2nc(-c3ccccc3)cc(=O)n2[nH]1`, the inhibition is reported as 7.1%.
For `Oc1ccc(Cl)cc1/C=N/c1nc2ccccc2[nH]1`, the inhibition was -20.9%.
In the case of `Cc1noc(/C=C/N(C)C)c1S(=O)(=O)N1CCCC(C(=O)NCc2ccco2)C1` (stereo not drawn), the inhibition is reported as 39.6%.
In the case of `CC(C)Nc1nc(N(c2ccccc2)c2ccccc2)nc(-n2ccnc2)n1`, the inhibition is reported as 39.2%.
With `Cc1cccc(N2CCN(Cc3c(C)n(C)n(-c4ccccc4)c3=O)CC2)c1C` the inhibition was 15.2%.
With `O=C(Nc1cccn(Cc2c(Cl)cccc2Cl)c1=O)c1ccc(Cl)cc1` the inhibition was 79.9% (active).
Compound `Cc1noc(/C=C/c2ccco2)c1S(=O)(=O)N1CCC(C(=O)N2CCc3ccccc32)CC1` has an inhibition of 24.1%.
`Cc1cccc(N2CCN(C(=O)CN(C)S(=O)(=O)c3ccc4c(c3)CCC(=O)N4)CC2)c1C` was tested, and the inhibition was 6.3%.
In the case of `CCOC(=O)c1cn(CC(=O)Nc2ccc(C(C)C)cc2)nn1`, the inhibition is reported as 62% (active).
Work on `O=C(O)C1CCCCC1C(=O)Nc1ccc(Cl)cc1` (stereo not drawn) yielded an inhibition of 29.9%.
With `O=C1c2cccc3cccc(c23)N1CN1CCN(c2ccccn2)CC1` the inhibition was 1.9%.
For `Cn1cc(S(=O)(=O)N2CCC(Cc3ccccc3)CC2)c(=O)n(C)c1=O`, the inhibition was 69.7% (active).
`O=C(O)CCSc1nnc(-c2ccccc2)n1-c1ccccc1` was tested, and the inhibition was 1.2%.
Work on `Cc1ccc2nc(NC3=NCN(CCc4ccccc4)CN3)nc(C)c2c1` yielded an inhibition of -14.5%.
With `Cc1ccc(S(=O)(=O)Nc2ccc3ncccc3c2)cc1` the inhibition was 89.8% (active).
`CC(C)C(=O)Nc1cccc(C(=O)Nc2ccc3c(c2)OCO3)c1` showed an inhibition of 30.7%.
With `CCC1SC2=NCCN2C1(O)c1ccc(Cl)cc1` (stereo not drawn) the inhibition was 94.6% (active).
Compound `O=C(c1ccc2c(c1)OCCO2)C1CCN(S(=O)(=O)c2cccc(F)c2)CC1` has an inhibition of 35.4%.
`N#Cc1nc(-c2ccc(OCc3ccccc3)cc2)oc1NCCCN1CCOCC1` showed an inhibition of 7.4%.
In the case of `COc1ccccc1Cn1c(=S)[nH]c2cc(C(=O)N3CCN(C)CC3)ccc2c1=O`, the inhibition is reported as -10.4%.
Work on `CCCS(=O)(=O)N1CCCC(C(=O)NCCN2CCCCC2C)C1` (stereo not drawn) yielded an inhibition of -13.4%.
`CCc1cc(Br)ccc1NC(=O)C1CCCO1` (stereo not drawn) gave an inhibition of 30.5%.
`N#CCCN1CCN(S(=O)(=O)c2ccc(S(=O)(=O)NC3CC3)cc2)CC1` was tested, and the inhibition was -21.3%.
With `N#Cc1c(N)sc2c1CCN(C(=O)OCc1ccccc1)C2` the inhibition was 92.8% (active).
Work on `COc1ccc(-n2nc(C(=O)NCC(=O)Nc3cccc(C)n3)c3ccccc3c2=O)cc1` yielded an inhibition of -1.3%.
Work on `COc1ccc(CCNC(=O)CSc2nc(C)nc3c2oc2ccccc23)cc1OC` yielded an inhibition of -3.9%.
For `CCOC(=O)N1CCN(Cc2nc3c(c(=O)n(C)c(=O)n3C)n2Cc2ccccc2)CC1`, the inhibition was 30%.
In the case of `CC(C)Cn1cnc2c1c(=O)n(CC(O)c1ccccc1)c(=O)n2CC(C)C` (stereo not drawn), the inhibition is reported as 58.8% (active).
For `Cc1cc(C)cc(N(CC(=O)N2CC=C(c3ccccc3)CC2)S(=O)(=O)c2c(C)noc2C)c1`, the inhibition was 89.1% (active).
In the case of `Oc1c(C(c2cccs2)N2CCN(c3ccc(F)cc3)CC2)sc2ncnn12` (stereo not drawn), the inhibition is reported as 87.6% (active).
`Cc1nn(C)cc1/C=N/NC(=O)c1sc2ccccc2c1Cl` gave an inhibition of 37.3%.
`Cc1cccc(OCc2nnc(SCn3nnc4ccccc4c3=O)o2)c1` was tested, and the inhibition was 31.6%.
`COc1ccc2[nH]c3c(=O)n(Cc4ccco4)cnc3c2c1` was tested, and the inhibition was 21.8%.
`Clc1cccc(N=C2NN=C(c3ccc4c(c3)OCCO4)CS2)c1` showed an inhibition of 24.7%.
With `O=C(CSc1nc2ccccc2[nH]1)c1cccs1` the inhibition was 42.5%.
In the case of `Cc1cc(C)c2c(c1)c(C)cc1nnc(SCC(=O)NCc3ccco3)n12`, the inhibition is reported as 49.9%.
Compound `Cc1ccc(C(=O)NNC(=O)c2cc3cc4ccccc4nc3s2)cc1` has an inhibition of -3.1%.
`Cc1nc2ccc(NC(=O)C(F)(F)F)cc2o1` was tested, and the inhibition was 19.3%.
With `COc1ccc(-c2noc(-c3cccc(OC)c3OC)n2)cc1OC` the inhibition was 22.7%.
`CCn1c(SCCC(C)C)nnc1-c1c[nH]c2ccccc12` was tested, and the inhibition was 88.7% (active).
Compound `CCCCOc1ccc(-c2ncc(C(=O)OCC)c(N)n2)cc1` has an inhibition of -11.5%.
`CCN(CC)C(=O)CCC(=O)Nc1ccc(C(=O)OC)cc1` showed an inhibition of 33.7%.
`CCOC(=O)c1nc(N)sc1C(=O)OCC` was tested, and the inhibition was -0.6%.
With `CCOC(=O)N1CCN(Cc2nc(N)nc(Nc3ccc(C)cc3)n2)CC1` the inhibition was 36.2%.
`Cc1ccc(OCC(=O)Nc2ccc(-c3nnc(-c4ccco4)o3)cc2)cc1` showed an inhibition of 44.4%.
`CN(CCc1ccccn1)S(=O)(=O)c1ccc2c3c(cccc13)C(=O)N2` was tested, and the inhibition was 93.6% (active).
Work on `C[N+]1(CCNC(=O)/C=N/O)CCCCC1` yielded an inhibition of 3.7%.
`Cc1ccc(S(=O)(=O)N/N=C\c2cc3c(cc2[N+](=O)[O-])OCO3)cc1` was tested, and the inhibition was -11%.
Compound `O=C(NCCCCCCNC(=O)NCc1ccco1)NCc1ccco1` has an inhibition of -12.7%.
